# Platelet DG rel – modulates dense granule release in human platelets; inhibition, %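 (compounds screened at 7.5 µM in platelet-rich plasma)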; actives 0.22% (n = 300,000); AID 1663; human platelet-rich plasma, SFLLRN dense granule ATP release, luminescence;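 active = mean replicate score, as percent of positive control, at or above 50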
# SENP8 block-1 – inhibitors of human SENP8 protease; purified SENP8, Z-RLRGG-aminoluciferin cleavage, luminescence; actives 1.2% (n = 330,000); inhibition, % at 10 µM; AID 2540; Q96LD8; in the data active = inhibition above about 50%
# Target sequence (Q96LD8 whole entry, looked up): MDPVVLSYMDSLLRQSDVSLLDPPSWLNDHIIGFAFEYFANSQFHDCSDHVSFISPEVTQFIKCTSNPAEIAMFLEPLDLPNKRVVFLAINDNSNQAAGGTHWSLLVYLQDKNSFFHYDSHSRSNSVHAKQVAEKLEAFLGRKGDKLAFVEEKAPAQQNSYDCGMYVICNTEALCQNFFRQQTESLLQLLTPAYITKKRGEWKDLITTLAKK
# SENP7 inh – blocks the human protease SENP7. Q9BQF6. recombinant SENP7, Z-RLRGG-aminoluciferin luminescence, 40 min. inhibition, % at 5 µM. actives 1.5% (n = 330,000);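 active = inhibition above about 50% at the single test dose, limit read from the data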;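 note: plate controls were DMSO with enzyme for no effect and no enzyme buffer wells for full effect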
# Target sequence (Q9BQF6 706-1050 limits assumed): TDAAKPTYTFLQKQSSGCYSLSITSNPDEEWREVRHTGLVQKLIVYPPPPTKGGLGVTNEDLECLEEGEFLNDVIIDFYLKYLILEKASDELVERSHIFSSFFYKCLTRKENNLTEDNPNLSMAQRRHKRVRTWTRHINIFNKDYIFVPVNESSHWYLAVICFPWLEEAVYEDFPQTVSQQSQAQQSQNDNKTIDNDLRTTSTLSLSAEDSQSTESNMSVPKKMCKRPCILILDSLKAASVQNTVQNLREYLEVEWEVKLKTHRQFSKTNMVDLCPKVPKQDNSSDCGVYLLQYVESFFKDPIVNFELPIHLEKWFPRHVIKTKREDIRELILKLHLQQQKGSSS
# SENP6 inh – SENP6 protease inhibition; Recombinant SENP6 catalytic domain, aminoluciferin luminescence; inhibition, % at 10 µM; actives 1.8% (n = 330,000);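 active = inhibition above about 50% at the single tested dose, limit read from the data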;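 note: plate controls were DMSO wells with enzyme for no effect and DMSO wells lacking enzyme for full effect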
# SENP8 block-2 – blocks human SENP8 cleavage of Nedd8 substrate. Q96LD8. recombinant SENP8, Nedd8 substrate fluorescence. inhibition, % at 20 µM. actives 0.64% (n = 360,000). AID 602440; in the data active = inhibition mostly above about 40%, no sharp cut-off; inactive = mostly below about 27%
# HSP90 inh – inhibitors of HSP90 luciferase refolding in rabbit reticulocyte lysate. luciferase refolding luminescence, 3 h. inhibition, % at 5.6 µM. actives 0.91% (n = 290,000);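 active = inhibition above the screen-wide mean plus 3 SD, computed separately per campaign, cut at about 16% in these data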;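 note: 0% = DMSO wells and 100% = 60 µM geldanamycin wells; inhibitors lower the luminescence because luciferase stays unfolded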
# SENP8 conf – SENP8 (human) inhibition, single concentration confirmation. purified SENP8, Nedd8-AMC/pro-Nedd8 cleavage fluorescence, 30 min. shares compounds with SENP8 block-2. AID 624319. actives 15% (n = 1,400). inhibition, % at 25 µM; in the data active = inhibition mostly above about 39%, no sharp cut-off; inactive = mostly below about 34%
# The depositor's hits bear a star; / = no result given. This is a sample that favours compounds with a hit; in the whole collection about 2.8% have one here.
SMILES,Platelet DG rel,SENP8 block-1,SENP7 inh,SENP6 inh,SENP8 block-2,HSP90 inh,SENP8 conf
Cc1cc(N/N=C/c2ccccc2Br)nc2ccccc12,8.3,-17.2,-8.7,-1.1,-97.7,4.3,/
C#CCOCCOCCOCCNc1nc(N2CCN(C(=O)C([C@@H](C)CC)n3cc(C(N)CC(C)C)nn3)CC2)nc(N2CCN(C(=O)[C@H](CCC(=O)O)n3cc(C(N)CC(C)C)nn3)CC2)n1 (stereo not given in full),-5.4,6.7,-9.6,2.2,19.2,0.2,/
O=C(OCc1ccc(Cl)c(Cl)c1)c1cnccn1,-5.1,-17.4,0.7,9.1,44.7*,0.9,-9.0
O=[N+]([O-])c1cc(C(F)(F)F)cc([N+](=O)[O-])c1NN=C1CCCCC1,0.7,-4.4,5.8,4.0,41.8*,1.5,9.4
N#C/C(=C\c1ccc(O)c([N+](=O)[O-])c1)c1nc2ccccc2s1,8.4,/,/,/,54.2*,3.2,42.3*
CCCc1ccc(OCc2ccc(C(=O)NN)o2)c(OC)c1,3.6,0.0,-4.8,-1.4,20.2,1.9,/
S=c1nc2ccccc2c2nc(-c3ccccc3Br)[nH]n12,3.8,-3.5,-5.7,-10.2,24.0,0.6,/
CC1=NN(c2ccccc2C(=O)O)C(=O)C1N=Nc1ccccc1 (stereo not given),2.8,-4.0,-0.5,-0.9,27.7,6.0,/
O=c1[nH]nc(CNc2ccc(O)cc2)c2ccccc12,/,-0.7,48.7,10.3,114.4*,-0.2,26.5
CC(=O)c1ccccc1NC(=O)C1CCCN(C(=O)c2ccc(Cl)cc2)C1 (stereo not given),/,2.2,4.4,6.1,-13.5,/,/
O=C(c1cc(-c2ccc(Cl)cc2)on1)N1CCCCCC1,-1.4,-3.8,24.9,2.7,0.9,1.1,/
CCOC(=O)c1ccc(N2CCCCC2)c(NS(=O)(=O)c2ccc(C)cc2)c1,-8.4,-2.8,1.9,-6.3,12.9,-1.1,/
O=[N+]([O-])c1ccc(/C=[N+](\[O-])CCO)o1,-2.1,5.2,-1.5,7.3,44.7*,2.9,17.7
COc1ccc(NC(=O)COC(=O)CC2CC3CCC2C3)c([N+](=O)[O-])c1 (stereo not given),-4.5,-6.4,-1.4,1.4,40.4*,8.2,23.2
O=C(CCCn1c(=O)oc2ccccc21)N1CCc2ccccc2C1,5.7,-7.5,-0.5,-2.8,48.3*,-1.4,78.4*
CCOC(=O)Cn1c2ccc(OC)cc2c2nc3ccccc3nc21,1.5,-5.4,3.2,5.7,58.2*,3.4,11.5
COc1ccc(NC(=O)c2ccc3c(=O)n(-c4ccc(OC)cc4OC)c(=S)[nH]c3c2)c(OC)c1,9.7,8.5,7.0,-17.2,19.9,-4.2,/
CCCCC(=O)Nc1sc2c(c1-c1nc3ccccc3s1)CCN(C(C)=O)C2,/,/,/,/,/,-2.2,/
CSc1cc(C)n(-c2ccc(Cl)cc2)c(=S)c1C(C)=O,6.9,4.1,1.5,9.8,41.9*,3.5,14.8
Cc1[nH][nH]c(=O)c1C(c1c(C)[nH][nH]c1=O)c1cn(C)c2ccccc12,/,/,/,/,77.2*,3.9,50.5*
O=C(Nc1ccccc1)O[C@@H]1C[C@H]2CCCC(=O)N3CC[C@@H](C1)[C@@H]23,/,/,/,/,25.0,/,/
CN1CCN(c2cc(-c3cc(O)c4ncccc4c3)ccn2)CC1,/,-2.4,3.8,-5.8,52.4*,/,47.5*
COc1ccc(NC(=O)CSc2nnc(C)s2)cc1S(=O)(=O)N1CCOCC1,/,-10.9,9.2,-7.3,2.4,/,/
CC(C)N(Cc1cnn(C)c1)Cc1nc(Cc2ccccc2Cl)no1,0.0,-3.1,8.0,-4.6,47.0*,4.1,1.8
CN(C)c1ccc(/C=N\NC(=O)c2csnn2)cc1,19.4,13.4,40.1,32.0,-7.7,11.1,/
SMILES,Platelet DG rel,SENP8 block-1,SENP7 inh,SENP6 inh,SENP8 block-2,HSP90 inh,SENP8 conf
CCOC(=O)CC(=O)Nc1ccc(C)cc1,-6.1,5.5,2.8,-0.2,40.1*,-2.3,12.1
CC1CCc2c(sc3ncn(N)c(=N)c23)C1 (stereo not given),5.8,-1.4,4.2,-6.9,-132.5,-0.3,/
NC(=O)CN1CCN(Cc2ccc3c(c2)OCO3)CC1,21.3,-4.0,-11.9,0.6,19.6,-6.9,/
Cc1ccc(C(=O)NN2C(=O)C3C4c5ccccc5C(c5ccccc54)C3C2=O)cc1 (stereo not given),4.2,-4.2,3.4,7.3,45.2*,1.1,16.6
CC(C)=CCc1c2c(c3occ(-c4ccc(O)cc4)c(=O)c3c1O)C=CC(C)(C)O2,-3.3,-6.0,-14.6,10.5,43.0*,-0.9,26.4
COc1ccc(N2CC(C(=O)N[C@@H](C)C(=O)N[C@H](CO)c3ccccc3)CC2=O)cc1 (stereo not given in full),4.4,0.6,0.9,-8.9,53.1*,-2.5,13.1
CCC(C)N(C)C1CCN(C(=S)Nc2cccc(SC)c2)CC1 (stereo not given),1.2,4.9,8.5,-29.5,43.3*,2.6,29.4
CC(=O)N1c2ccc(S(=O)(=O)NCCC(=O)NCCc3cccc(C)c3)cc2CC1C (stereo not given),19.8,-6.8,1.4,-14.6,6.1,-4.6,/
CCCCn1c(N)c(N(CCOC)C(=O)c2ccco2)c(=O)[nH]c1=O,-14.3,3.3,0.9,-0.6,-2.5,/,/
O=C1C(C2=NC(c3ccccn3)C3C(=O)N(c4ccccc4)C(=O)C23)=C(O)c2ccccc21 (stereo not given),4.7,0.2,-4.1,-1.1,8.1,12.7,/
O=C(O)C=C(Br)Br,-1.1,-5.6,4.0,-4.0,45.9*,-8.5,20.5
O=C(NN1C(=O)C2C3c4ccccc4C(c4ccccc43)C2C1=O)c1ccccc1 (stereo not given),6.8,-1.7,0.9,-6.8,9.1,2.4,/
CCCc1ccc(C(=O)NNc2ccc(F)cc2)cc1,0.9,-14.2,10.3,-10.3,46.8*,-4.3,8.3
Cn1c(=O)c2c(nc(Br)n2C)n(C)c1=O,-23.9,-4.9,-2.4,-5.1,40.6*,0.0,0.2
O=C(C1CCN(c2ncnc3c2nc2n3CCCCC2)CC1)N1CCCCC1,-3.1,-2.9,2.0,-1.0,8.7,1.6,/
Cc1cccc(C)c1NC(=O)c1ccc([N+](=O)[O-])s1,-2.6,1.5,-6.9,42.0,29.3*,-0.1,9.7
COCCN1Cc2cccc(C(=O)NCc3cccs3)c2C1=O,4.3,-1.9,-5.7,-4.1,42.0*,0.5,5.6
COc1ccc(-c2cn3cc(Cl)ccc3n2)cc1OC,-2.8,1.0,6.5,2.0,-270.8,8.6,/
O=c1[nH]c(C2CCN(S(=O)(=O)c3ccc4c(c3)OCCO4)CC2)nc2c1nnn2Cc1ccccc1,0.2,-5.2,-7.8,-24.8,14.6,9.2,/
O=C1CCCc2c1[nH]c1ccccc21,3.7,-3.8,-0.5,-2.8,-50.6,-2.2,/
CCOC(=O)COc1ccc(/C=C2/SC(=Nc3ccccc3)N(Cc3cccnc3)C2=O)cc1OC,15.6,-1.4,8.4,-2.3,43.0*,0.3,19.1
COC(=O)c1ccc(N=NNc2cccc(Br)c2)cc1,/,/,/,/,7.8,9.9,/

# Source: PubChem
